Drawing on PubChem BioAssay AID1159606 (Sanford-Burnham Center for Chemical Genomics, 2016), this text covers inhibition for 91 molecules.

Out of some 360,000 compounds screened, about 7,300 (2%) were called active. The sample as a whole holds a higher share of actives than the screen did. Unmarked numbers belong to inactive results. No stated cut-off is given here; in the data, active means inhibition above about 50%; inactive means the rest.

A short description of this test: inhibitors of TWEAK-Fn14 signaling, primary screen, luciferase reporter cells, uHTS (AID 1159606). The settings on record: TWEAK-stimulated Fn14 reporter cells, luciferase luminescence, 8 h; at 10 µM; active compounds read high. In general terms: In a reporter assay the amount or activity of a reporter protein is the signal.
The term inhibition denotes the change of the read-out against control, counted positive when it falls. On to `O=C(c1ccc2c(c1)C(=O)N(c1ccc(Cl)cc1)C2=O)N1CCN(c2ccccn2)CC1`, for which the inhibition was -12.4%.
With `COc1ccc(S(=O)(=O)N2C[C@H]3CON(C)[C@H]3C[C@H]2c2cccc(Br)c2)cc1`, the inhibition was -6.92%.
On to `CC(OC(=O)Cc1ccc(F)cc1)C(=O)N1CCc2ccccc21` (stereo unspecified), for which the inhibition was -3.73%.
Regarding `Cc1cccc(NC(=O)Cn2cc(C(=O)c3ccco3)c3ccccc32)c1`, the inhibition was -6.45%.
In the case of `CCOC(=O)CCc1c(C)c2ccc(OCc3nn[nH]n3)c(C)c2oc1=O`, the inhibition is 11.4%.
Turning to `COc1ccc(OC)c(-c2csc(NC(=O)C3=NNC(=O)CC3)n2)c1`, the inhibition is -2.91%.
On to `COc1ccc(-c2nc(-c3ccccc3)no2)c(OC)c1`, for which the inhibition was 96.2% (active).
As for `CCCCCC(=O)Nc1ccc(-c2cn3cccnc3n2)cc1`, the inhibition was -20.2%.
On to `CCc1nc2cccnc2n1-c1ccc(C(=O)O)cc1`, for which the inhibition is 2.68%.
Consider `CCNc1nc(N)nc(-c2cc(Cl)ccc2OC)n1`, for which the inhibition was -2.01%.
On to `CCN1CCN(c2sc(S(C)(=O)=O)nc2S(=O)(=O)c2ccc(Cl)cc2)CC1`, for which the inhibition is 31.6%.
For `N#CCSc1nc2c(c(=O)n1Cc1ccccc1)C1(CCCC1)Cc1ccccc1-2`, the inhibition is 13.4%.
Under `COc1cccc(-c2ccc(SCC(=O)N3CCN(c4ccccc4)CC3)nn2)c1` stands -23.8%.
Consider `CCN(CCCNC(=O)c1ccc2c(c1)NC(=O)CN2C)c1cccc(C)c1`, for which the inhibition was 82.5% (active).
Take `OCCc1ccc(NCCc2ccco2)cc1`: the inhibition was -21.3%.
Turning to `Cc1ccc2c(Cl)c(C(=O)NCCCn3ccnc3)sc2c1`, the inhibition is -11.3%.
With `CCN(CC)c1ncnc2c1ncn2[C@H]1CN(Cc2cccs2)C[C@@H](CO)O1`, the inhibition is -23.3%.
On to `CCC(=O)Nc1nnc(S(=O)(=O)N2CCCc3ccccc32)s1`, for which the inhibition was -3.9%.
Under `O=C(Nc1nccs1)C1CCN(S(=O)(=O)c2ccc(Cl)c(C(F)(F)F)c2)CC1` stands 73.5% (active); under `CCc1c(C)nc(SCC(=O)NC2CCCC2)[nH]c1=O`, 15.7%.
With `Cn1c(N2CCOCC2)c(C=O)c2ccccc21`, the inhibition is -2.19%.
With `CCN(CC)S(=O)(=O)c1ccc(C(=O)N2CCN(C3=NS(=O)(=O)c4ccccc43)CC2)cc1`, the inhibition was -0.95%.
Under `CCc1ccccc1N1CN(Cc2ccco2)CNC1=S` stands -34%.
For `O=S1(=O)CC(N2CCSCC2)CN1Cc1cn(Cc2cccc(Cl)c2)nn1` (stereo unspecified), the inhibition was 0.68%.
With `CC(C)NS(=O)(=O)c1ccc(NC(=O)c2cccnc2)cc1`, the inhibition was -3.3%.
Turning to `Nc1nnnn1/N=C/c1cc([N+](=O)[O-])ccc1O`, the inhibition was -1.63%.
As to `COC1=CC(=O)OC(C)(c2ccccc2)C1` (stereo unspecified), the inhibition was 20.1%.
With `CCCCCc1ccc(-c2ccc(C(=O)O)cc2)nc1`, the inhibition is 87.5% (active).
Under `Cc1ccc([C@H]2C[C@H](O)[C@@H](n3cc(COC(=O)c4ccccc4)nn3)CN2C(=O)C2CCCCC2)cc1` stands 21%; under `COc1ccc(N(CCC(=O)NCCc2ccccc2)S(=O)(=O)c2ccc(C)cc2C)cc1`, -9.44%; under `Cc1ccc(Oc2cc(NC(=O)CCCn3nc(C)c([N+](=O)[O-])c3C)cc([N+](=O)[O-])c2)cc1`, 29.9%.
As for `O=C(NCC(=O)N1CCN(c2ccccc2F)CC1)c1cccs1`, the inhibition is -8.04%.
With `COc1cc(SC)ccc1C(=O)NNC(=O)C1COc2ccccc2O1` (stereo unspecified), the inhibition is -29.7%.
`CCS(=O)(=O)N1Cc2ccccc2CC1C(=O)Nc1nc2ccc(F)cc2s1` (stereo unspecified): the inhibition is 21.8%.
`CN(C)S(=O)(=O)c1ccc(N2CCCC2)c(C(=O)NCc2ccccc2)c1`: the inhibition is 63.4% (active).
In the case of `O=C(Nc1ccccc1C(=O)N1CCOCC1)c1ccc(CSc2ccccc2)cc1`, the inhibition was -16.9%.
For `O=[N+]([O-])c1ccc(S(=O)(=O)Nc2cccc(-c3ccc(N4CCCC4)nn3)c2)cc1`, the inhibition was -10.7%.
Under `Cc1nn(-c2ccccc2)c(C)c1NC(=O)COC(=O)c1cc(Cl)ccc1O` stands 1.71%; under `Cc1ccc(-n2cc3ccc([N+](=O)[O-])cc3n2)cc1`, 39.8%; under `CCOC(=O)c1c(-c2ccc(C)cc2)csc1/N=C(\C)C1=C(O)c2ccccc2C1=O`, 66.2% (active).
Regarding `CC1=C(C)CC2C(=O)N(c3cccc4ccccc34)C(=O)C2C1` (stereo unspecified), the inhibition is 11.9%.
Turning to `Cc1ccc(S(=O)(=O)N2CCN(C(=O)c3ccccc3-c3nc4ccccc4s3)CC2)c(C)c1`, the inhibition is -40.8%.
Regarding `CN(C(=O)c1cccc(OC2CCN(S(=O)(=O)N(C)C)CC2)c1)C1CCOC1` (stereo unspecified), the inhibition was -26.3%.
In the case of `O=C(CNc1ccccc1N1CCCC1=O)Nc1cc(Cl)ccc1-n1cncn1`, the inhibition is 2.85%.
Under `COc1ccc(-c2cn3ccc(C)cc3n2)cc1` stands 81.6% (active); under `CC(=O)c1ccc(-c2cnc3c(NC=O)cc(-c4cccc(NS(C)(=O)=O)c4)cn23)cc1`, -8.7%.
As for `COC(=O)[C@]12CCCCC=C1N(Cc1cccc3ccccc13)C(=O)[C@H](CC(=O)N1CCOCC1)C2`, the inhibition is -1.32%.
As for `Cc1ccc(C(=O)N/C(=C\c2cccs2)C(=O)NCCc2ccccn2)cc1C`, the inhibition was 5.63%.
Take `CC(=O)c1ccc(OCCCC(=O)Nc2ccc(C)c(S(=O)(=O)N3CCOCC3)c2)cc1`: the inhibition was -0.59%.
With `N#Cc1ccc(C(=O)Nc2nc(-c3cccs3)c(C(=O)C(F)(F)F)s2)cc1`, the inhibition is 58.4% (active).
Regarding `O=C(NCC1CCC(C(=O)O)CC1)OCc1ccccc1` (stereo unspecified), the inhibition was 3.36%.
For `CN(C)S(=O)(=O)N1CCN(c2ccc([N+](=O)[O-])cc2)CC1`, the inhibition was -16%.
Under `CSc1nnc(SCc2nc3sc(C(=O)O)c(C)c3c(=O)[nH]2)s1` stands 15.4%; under `NS(=O)(=O)c1ccc(NC(=O)COC(=O)CCc2c[nH]c3ccccc23)cc1`, -2.39%.
Turning to `O=[N+]([O-])c1cc2ccccc2nc1-c1ccccc1`, the inhibition was -7.41%.
Turning to `CCOc1ccc(N/C=C/C(=O)c2ccccc2)cc1`, the inhibition is 70.8% (active).
Turning to `O=C(NCCc1ccc(F)cc1)c1n[nH]c2ccccc12`, the inhibition is -18.2%.
For the molecule `CC(=O)c1ccc(N2Cc3ccccc3C2)cc1`, the inhibition was 50.8% (active).
`CC(=O)OCC(C)n1c(=O)c2ccccc2n1C(C)=O` (stereo unspecified): the inhibition is 2.6%.
`Cc1ccc(-c2ccc(CN3C(C)C(=O)N(Cc4cn(CCC5OCCCO5)nn4)CCS3(=O)=O)cc2)cc1` (stereo unspecified): the inhibition was 5.69%.
In the case of `CCOC(=O)c1c(NC(=S)NC(=O)/C=C/c2cccs2)sc(C)c1C`, the inhibition is 20.2%.
With `CC(C)(C)C1CCC(=O)N2CCC[C@]2(c2ccccc2)C1` (stereo partly specified), the inhibition was -2.82%.
Take `O=C(O)C(F)(F)C(NCc1ccccc1)c1ccccc1` (stereo unspecified): the inhibition is -8.01%.
With `CCCCCCN1CCN(C2CN(Cc3cn(Cc4ccc(F)cc4)nn3)S(=O)(=O)C2)CC1` (stereo unspecified), the inhibition is 8.31%.
Consider `COc1ccccc1CNC(=O)C1CCN(S(=O)(=O)c2ccc3c(c2)OCCO3)CC1`, for which the inhibition was 10.5%.
`O=C1CC(NNc2ccccc2)C(=O)N1c1cccc(Cl)c1` (stereo unspecified): the inhibition is 15.1%.
With `O=C(Nn1cnc2ccccc2c1=O)c1ccc(F)cc1Cl`, the inhibition is -23.3%.
For `Cc1ccc(NC(=O)CSc2nn3c(=O)c(C)nnc3s2)cc1Cl`, the inhibition was 8.21%.
As for `Cc1cc2oc(C(=O)Nc3c(C)n(C)n(-c4ccccc4)c3=O)c(C)c2cc1Cl`, the inhibition is 4.85%.
Under `CN1OC[C@@H]2CN(S(=O)(=O)c3cccc(C(F)(F)F)c3)[C@H](c3ccc(-c4cc5ccccc5o4)cc3)C[C@@H]21` stands 62.2% (active); under `O=C(CCl)NNc1cccc(Cl)n1`, -23.4%.
Under `COc1cc(/C=N/Nc2ccc(C)cc2)cc(Br)c1O` stands 4.13%.
`COC(c1ccccc1)(c1ccccc1)C(Oc1nc(C)cc(C)n1)C(=O)O` (stereo unspecified): the inhibition is 1.41%.
Consider `Cc1ccc(C(=O)CSc2ccccc2C(=O)O)cc1`, for which the inhibition is 53.3% (active).
For the molecule `CCc1ccc(CN(C)C(=O)CCc2nnc(-c3ccc(-c4ccccc4)cc3)o2)nc1`, the inhibition is 35.3%.
Turning to `Cc1ccc(C)c(N2CCN(C(=O)CCCCCn3c(=S)[nH]c4ccc(N5CCOCC5)cc4c3=O)CC2)c1`, the inhibition was 88.1% (active).
Turning to `CSc1ncccc1C(=O)Nc1ccc(C)cn1`, the inhibition was 1.24%.
Under `Cc1cccc(CS(=O)(=O)c2ncc(Cl)c(C(=O)Nc3ccc(F)cc3)n2)c1` stands 77% (active).
Turning to `CCc1ccccc1OCC(=O)Nc1ccc2c(c1)OCCO2`, the inhibition is -1.57%.
Regarding `CCC(C)Cn1c(O)cc2nn(-c3nc4ccccc4s3)c(=O)c-2c1C` (stereo unspecified), the inhibition is 61.6% (active).
As to `O=c1c2ccccc2ncn1/N=C/c1ccccc1`, the inhibition is 62.7% (active).
As for `COCCNc1nc2nonc2nc1N1CCCC1c1nccs1` (stereo unspecified), the inhibition was -4.57%.
As to `Nc1ccc(C(=O)N2CCN(S(=O)(=O)c3ccc(Cl)cc3)CC2)cc1[N+](=O)[O-]`, the inhibition was -5.64%.
Consider `CC1=CC(=C(C#N)c2nc3ccccc3s2)C=C(C)N1c1ccc(F)cc1F`, for which the inhibition was 55.1% (active).
As to `CCOC(=O)[C@]12CCC=C1N(Cc1ccccc1)C(=O)[C@H](CC(=O)N1CCCC1)C2`, the inhibition was 15.9%.
Regarding `CS(=O)(=O)N(Cc1ccccc1)c1ccc(C(=O)NN=C2CCCCCC2)cc1`, the inhibition is -6.55%.
Take `CC(=O)c1c(C)[nH]c(C(=O)COC(=O)c2cccc(S(=O)(=O)N(C)c3ccccc3)c2)c1C`: the inhibition was 101% (active).
Turning to `CC1=NN(C(=O)CCCc2ccccc2)C(O)(C(F)(F)F)C1` (stereo unspecified), the inhibition was -10.4%.
Consider `CC(=O)Nc1cccc(-c2cc(NC(C)=O)c3ncc(-c4ccccc4)n3c2)c1`, for which the inhibition was 89.2% (active).
`Cc1nn(-c2ccccc2)c(C)c1/C=C/C(=O)OC(C)C(N)=O` (stereo unspecified): the inhibition is -4.83%.
Consider `CC1(C(=O)NS(=O)(=O)c2cccs2)CCN1C(=O)Cc1ccc(-c2ccccc2)cc1` (stereo unspecified), for which the inhibition is 6.14%.
